Experimental data as given in PubChem BioAssay AID588591 (National Center for Advancing Translational Sciences (NCATS), 2011).
In all, about 390,000 compounds went through this assay and about 4,700 (1.2%) were called active. Inconclusive results (about 4%) are left out. The call rests on the fitted dose curve; in most records, active means well fitted inhibition curve with a large enough effect; inconclusive means small, poorly fitted or top-dose-only effect, or another doubt; inactive means no such curve, though single readings can be large or run the other way. The list comes from a sample in which actives are over-represented; it also holds similar structures and randomly drawn compounds. A call without a number means that no potency is given here.

Each molecule was assayed against DNA polymerase eta (Homo sapiens) (UniProt Q9Y253) (assay: qHTS for Inhibitors of Polymerase Eta). Conditions: recombinant Pol eta, fluorescent DNA replication assay; series mostly up to 114 µM.
Chain of DNA polymerase eta (Homo sapiens) (Q9Y253 whole entry, looked up): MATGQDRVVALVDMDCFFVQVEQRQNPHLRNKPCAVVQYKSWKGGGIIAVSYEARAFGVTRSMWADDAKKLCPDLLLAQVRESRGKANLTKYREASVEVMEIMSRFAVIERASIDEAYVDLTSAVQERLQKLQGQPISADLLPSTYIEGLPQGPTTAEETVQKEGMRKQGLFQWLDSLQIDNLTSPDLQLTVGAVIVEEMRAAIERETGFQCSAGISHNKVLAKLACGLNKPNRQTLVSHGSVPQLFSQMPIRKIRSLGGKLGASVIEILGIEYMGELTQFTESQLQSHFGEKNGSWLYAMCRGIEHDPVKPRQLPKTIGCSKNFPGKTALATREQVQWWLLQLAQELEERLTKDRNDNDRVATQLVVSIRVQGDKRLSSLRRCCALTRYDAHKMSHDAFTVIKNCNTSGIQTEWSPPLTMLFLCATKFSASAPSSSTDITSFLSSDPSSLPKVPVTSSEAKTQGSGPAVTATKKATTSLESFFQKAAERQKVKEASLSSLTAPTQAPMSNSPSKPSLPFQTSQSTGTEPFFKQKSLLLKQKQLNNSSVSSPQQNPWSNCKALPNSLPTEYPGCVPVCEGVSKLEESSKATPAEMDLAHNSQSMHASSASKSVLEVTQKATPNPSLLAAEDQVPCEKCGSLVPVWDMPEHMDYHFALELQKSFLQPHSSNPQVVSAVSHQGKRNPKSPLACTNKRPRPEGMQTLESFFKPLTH
How it was run: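 Fluorescent replication assay: 50 nM final substrate added after a 15 min room-temperature compound preincubation with 10 nM enzyme. Signal taken at 0 min and again at 10 min.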
Potency means the concentration at half of the fitted maximal effect.

Row | SMILES | Potency
1 | Cc1ccccc1NC(=O)c1c(NC(=O)c2ccccc2F)sc2c1CCC(C)C2 (stereo not given) | inactive
2 | COCCN(CCOC)S(=O)(=O)c1ccc(C(=O)Nc2nc3c(s2)CCc2ccccc2-3)cc1 | inactive
3 | COC(=O)c1cc(S(=O)(=O)N2CCN(c3cc(Cl)ccc3C)CC2)c[nH]1 | inactive
4 | CC(=O)Nc1ccc2c3c(ccc([N+](=O)[O-])c13)CC2 | inactive
5 | COc1ccc(-c2nn3c(=O)cc(CN4CCN(C(=O)c5ccc(OC)c(OC)c5)CC4)nc3s2)cc1 | inactive
6 | Cc1ccc2c(c1)-c1c(cnn1CC(=O)Nc1ccccc1C#N)CO2 | inactive
7 | COc1ccc(CCNC(=O)c2cc3cccc4c3n2CC(C)S4)c(OC)c1OC (stereo not given) | inactive
8 | COc1ccc(-c2ccc(=O)n(CC(=O)Nc3ccc(Br)cc3F)n2)cc1 | inactive
9 | CCCn1c(NCc2ccc(N(CC)CC)cc2)nc2ccccc21 | inactive
10 | Cc1ccc(S(=O)(=O)N2CCC(C(=O)Nc3cc(C)ccc3C)CC2)cc1 | inactive
11 | CCOc1ccc(Nc2nc(Cc3nnc(SCC(=O)NC4CCCC4)n3C)cs2)cc1 | inactive
12 | COc1ccc(NC(=O)COCc2cc(-c3ccco3)on2)cc1 | inactive
13 | CC(C)C1N=C2c3ccccc3N=C(SCC(=O)c3ccc(O)c(O)c3)N2C1=O (stereo not given) | 2.24 µM (active)
14 | CCOC(=O)c1ccc(N2C(=O)c3[nH]nc(-c4ccccc4)c3C2c2ccc(C(C)C)cc2)cc1 (stereo not given) | inactive
15 | COc1cccc(C(c2c(O)cc(C)n(Cc3ccco3)c2=O)N2CCN(c3ccccc3)CC2)c1 (stereo not given) | inactive
16 | COc1ccc(NC(=O)CCc2nnc3n(CC(C)C)c(=O)c4ccccc4n23)cc1OC | inactive
17 | Cc1cc(C(=O)COc2ccccc2[N+](=O)[O-])c(C)n1-c1cccc(S(=O)(=O)N2CCOCC2)c1 | inactive
18 | COC(=O)c1cccc(NC(=O)CSc2nc(C)cc(=O)[nH]2)c1 | 20 µM (active)
19 | COc1ccc(CNC(=O)c2cc3c(-c4ccccc4F)nn(C)c3s2)c(OC)c1 | inactive
20 | CC(=O)c1ccc(S(=O)(=O)N2CCN(C(=O)/C=C/c3ccc4ccccc4n3)CC2)cc1 | 39.8 µM (active)
21 | COc1ccc(C(=O)Nc2nonc2-c2ccc(OC)c(OC)c2)cc1Cl | inactive
22 | COC(=O)c1cnn2c(C(F)(F)F)cc(-c3ccco3)nc12 | 20 µM (active)
23 | Cc1ccc2nc(COc3cccc(NC(=O)Nc4ccc(C)c(Cl)c4)c3)cc(=O)n2c1 | inactive
24 | COC(=O)c1ccccc1NS(=O)(=O)c1ccc2c(c1)CCCN2C(C)=O | inactive

Row | SMILES | Potency
25 | CC1CCCN(c2csc3ccc(F)cc3c2=O)C1 (stereo not given) | inactive
26 | CCOCCc1c(O)nc(SCC(=O)NCc2ccco2)[nH]c1=O | 15.8 µM (active)
27 | O=S(=O)(Nc1ccc2[nH]ncc2c1)c1ccccc1Cl | inactive
28 | CC(=O)OC1=C(C(C)=O)N(Cc2ccccc2)S(=O)(=O)c2ccccc21 | inactive
29 | Cc1cc(N2C(=O)c3ccc(C(=O)NCc4ccccc4)cc3C2=O)no1 | inactive
30 | O=C(CSc1nc(O)c(Cc2ccccc2)c(=O)[nH]1)Nc1nc2c(s1)CCCC2 | inactive
31 | CCOc1ccc2nc(N3CCCC(C(=O)Nc4cc(C)ccc4C)C3)sc2c1 (stereo not given) | inactive
32 | CCc1ccc(NC(=O)c2sc3nc4c(cc3c2N)CN(CC)CC4)cc1 | inactive
33 | COc1cccc(NC(=O)CN(C)C(=O)c2cc(Cl)nc3ccccc23)c1 | inactive
34 | Cc1ccc(-c2nnc(Nc3cccc(Br)c3)c3ccccc23)cc1S(=O)(=O)NCC1CCCO1 (stereo not given) | inactive
35 | O=C(Nc1cc(C(F)(F)F)ccc1Cl)c1nc2ccccc2nc1N1CCCCC1 | inactive
36 | Cc1noc(C)c1NC(=O)Nc1cccc2c1O[C@H](CN(C)C(=O)Nc1ccccc1)[C@@H](C)CN([C@H](C)CO)C2=O | inactive
37 | Cc1ccc(-c2cc(C(F)(F)F)n3ncc(C(=O)N4CCCCC4c4cccnc4)c3n2)cc1 (stereo not given) | inactive
38 | Cn1c(SCC(=O)N2CCCc3ccccc32)ncc(C(=O)Nc2ccc(F)cc2)c1=O | inactive
39 | COc1ccc(-c2nn(CC(=O)Nc3ccccc3F)c3c2cnc2ccc(F)cc23)cc1 | inactive
40 | Cc1oc(-c2ccccc2F)nc1CN1CCC(C(=O)NCCc2ccc(Cl)cc2)CC1 | inactive
41 | Cc1cccc(C(=O)N2c3nc(-c4ccco4)nn3C3(CCCCC3)[C@@H]3CCCC[C@@H]32)c1 | inactive
42 | O=C(O)CSCc1ccc(C(=O)O)o1 | inactive
43 | CC(=O)c1ccc(NC(=O)CCc2nnc3ccc(NCc4ccco4)nn23)cc1 | inactive
44 | CC(C)c1ccc(NS(=O)(=O)c2ccc3[nH]cc(C(=O)NC4CCCC4)c(=O)c3c2)cc1 | 31.6 µM (active)
45 | O=C1C(Cl)=C(Oc2ccccc2)C(=O)c2ccccc21 | 7.94 µM (active)
46 | CC1CCN(C(=O)COC(=O)CCC(=O)c2cccs2)CC1 | inactive
47 | COc1ccc(N2CCN(c3nc(-c4ccccc4F)nc4ccccc34)CC2)cc1 | inactive
48 | NC(=O)C1CCN(C(=O)c2cccc(NC(=O)c3nsc4ccccc34)c2)CC1 | inactive

Row | SMILES | Potency
49 | COc1ccc(Cl)cc1NC(=O)CSc1nc(=O)[nH]c2c1CCCC2 | inactive
50 | CN(CCOc1ccccc1)C(=O)c1cc(-c2ccco2)nc2ccccc12 | 25.1 µM (active)
51 | Nc1ccc2[nH]c(=S)sc2c1 | 22.4 µM (active)
52 | COc1ccc(S(=O)(=O)c2c(Nc3ccc(C)cc3)sc(C(=O)c3ccc(C)cc3)c2N)cc1 | inactive
53 | CCC1(C)CC(=O)NC1=O (stereo not given) | inactive
54 | Cc1oc2c(C)c3oc(=O)c(CC(=O)N[C@@H](CC(C)C)C(=O)N[C@@H](Cc4ccccc4)C(=O)O)c(C)c3cc2c1C | 20 µM (active)
55 | CC1CCN(S(=O)(=O)c2ccc(S(=O)(=O)NCc3ccco3)cc2)CC1 | inactive
56 | CCc1nn(CC(=O)N2CCN(CC)CC2)c(=O)c2cccn12 | inactive
57 | NC1CCN(O)C1=O (stereo not given) | inactive
58 | Cc1ccccc1NC(=O)c1ccc(COc2ccc3c(C)cc(=O)oc3c2)cc1 | inactive
59 | Cc1cc(C)cc(Oc2c(C(F)(F)F)oc3cc(OCC(=O)O)ccc3c2=O)c1 | 35.5 µM (active)
60 | CCOc1ccc(-c2nonc2NC(=O)c2oc3ccc(C)cc3c2C)cc1OCC | inactive
61 | Cc1cc(C(C)(C)C)cc(S(=O)(=O)Nc2ccc(C(=O)O)cc2)c1C | inactive
62 | O=C(CSCc1cnn(-c2ccccc2)c1-n1cccc1)NCc1ccc(Cl)cc1 | inactive
63 | O=S(=O)(NCCS(=O)(=O)N1CCN(c2ccccc2)CC1)c1ccc(Cl)cc1 | inactive
64 | COc1ccc(CCNC(=O)c2cn(C)c3ccc(S(=O)(=O)N(C)C4CCCCC4)cc3c2=O)cc1OC | inactive
65 | O=C(O)C1=C[C@H](c2cccs2)C[C@H](OCCCCO)O1 | inactive
66 | Cc1ccc(OCCSc2nc(-c3cccs3)nc3cc(=O)[nH]n23)cc1Cl | 79.4 µM (active)
67 | Cn1c(=O)c2ccccc2n(CC(=O)Nc2ccc3c(c2)OCCO3)c1=O | inactive
68 | Cc1ccc(C)c(N2CCN(C(c3ccccc3)c3nnc(-c4ccccc4)o3)CC2)c1 (stereo not given) | inactive
69 | Cc1sc(C2C(C#N)=C(N)N(c3cccc(Cl)c3)C3=C2C(=O)CCC3)cc1CN1CCOCC1 (stereo not given) | inactive
70 | CCOc1ccccc1/C=c1\sc2nc(-c3ccco3)nn2c1=O | 7.94 µM (active)
71 | CCNS(=O)(=O)c1cc(-c2nnc(Nc3cccc(C(F)(F)F)c3)c3ccccc23)ccc1C | inactive
72 | O=C(CSc1nc(-c2cccc(F)c2)[nH]c1-c1ccccc1)Nc1ccc2c(c1)OCO2 | inactive

Row | SMILES | Potency
73 | CCOC(=O)Cn1c(=O)n(-c2ccccc2OC)c2nc(-c3cccc(F)c3)nc(C(N)=O)c21 | inactive
74 | COCCCNc1nc2c(-c3cccc(C(F)(F)F)c3)nnn2c2ccccc12 | inactive
75 | O=C(COc1ccccc1F)OCc1cc(=O)n2nc(C3CCCCC3)sc2n1 | inactive
76 | NC1=NC(c2cc(F)cc(F)c2)n2c(nc3ccccc32)N1 (stereo not given) | inactive
77 | N#Cc1ccc(-c2cccs2)nc1SCc1ccc(Br)cc1 | inactive
78 | COc1ccc(Cl)cc1NC(=O)CCS(=O)(=O)c1ccc(Br)cc1 | 20 µM (active)
79 | O=C(Nc1ccc2nc(SCC(=O)N3CCCc4ccccc43)sc2c1)c1ccc(F)cc1 | inactive
80 | N#Cc1c(N2CCCCC2)nc(N)c2c(N)nc(SCC(=O)O)cc12 | 22.4 µM (active)
81 | O=C1Nc2ccc([N+](=O)[O-])cc2C1=Nc1cccc(CO)c1 | 20 µM (active)
82 | Cc1cc(C)c(NC(=O)CCc2c(C)nc3c(c(C)nn3C(C)(C)C)c2C)c(C)c1 | inactive
83 | Cc1nc2nc(SCC(=O)NCc3ccco3)nn2c(C)c1Cc1ccccc1 | 44.7 µM (active)
84 | COCCSc1nnc(NC(=O)c2cc(OC)c(OC)cc2[N+](=O)[O-])s1 | inactive
85 | Cc1c(C(=O)NC2CCCCC2)oc2ccccc12 | inactive
86 | COc1ccccc1CNCc1ccc(C(=O)O)s1 | inactive
87 | Cc1cc(C)cc(NC(=O)CSc2oc(-c3ccccc3)nc2S(=O)(=O)c2ccc(Cl)cc2)c1 | inactive
88 | CCCn1c(=O)c2[nH]c(-c3ccc(OCC(=O)NCCN)cc3)nc2n(CCC)c1=O | inactive
89 | CCCNC(=O)CCC(=O)N1Cc2ccccc2Oc2ncccc21 | inactive
90 | CCOC(=O)C1=C(c2ccccc2)Nc2ncnn2C1c1ccc(Cl)cc1 (stereo not given) | inactive
91 | COc1ccc(CCOC2OC(CO)C(OC(=O)/C=C/c3ccc(O)c(OC)c3)C(O[C@H]3O[C@@H](C)[C@H](O)[C@@H](O)[C@H]3O)C2O)cc1O (stereo not given in full) | inactive
92 | COc1ccccc1NC(=O)Cn1cnc2ccc(S(=O)(=O)N3CCC(C)CC3)cc2c1=O | inactive
93 | CC1CCN(C(=O)CCc2nnc3ccc(NCc4ccco4)nn23)CC1 | inactive
94 | COc1ccc(C)cc1Nc1nc2ccccc2c2nnc(C)n12 | inactive
95 | Cc1cc(-c2n[nH]c(=S)n2/N=C/C(Br)=C/c2ccccc2)n[nH]1 | 14.1 µM (active)
